Assay outcomes: PubChem BioAssay, National Center for Advancing Translational Sciences (NCATS)
FEN1 inhibitor = blocks human flap endonuclease 1. Potency, µM (titrated, usually from 114 µM), actives largely listed as inhibitors. AID 588795. hit rate 0.35% among 390,000. P39748. Recombinant FEN1 flap cleavage, fluorescence, 15 min; also: nearly all actives have a fitted effect of over 65% in size
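FEN1 at 10 nM, compound pretreatment for 15 min (room temperature), 50 nM final substrate to initiate; endpoint reads at 0 and 15 min; DMSO-only plates used as vehicle background.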
Pol kappa inh-1 = DNA polymerase kappa (human) inhibition; Q9UBT6; purified Pol kappa, fluorescent DNA synthesis assay, 10 min; Potency, µM (titrated, usually from 107 µM), hits mostly inhibitors; hit rate 0.53% among 400,000; AID 588579
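Kinetic fluorescence screen: compound preincubated 15 min RT with 10 nM enzyme; 50 nM substrate (final) initiates; reads at 0/10 min.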
POLI inh = blocks human DNA polymerase iota activity; Q9UNA4; Pol iota fluorescent replication assay, 10 min; Potency, µM (top dose mostly 115 µM), hits mostly inhibitors; hit rate 1% among 390,000; AID 588590
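Pol iota at 10 nM preincubated 15 min with compounds at room temperature; reaction started with fluorescent substrate, 50 nM final. Fluorescence read kinetically at 0 and 10 min; buffer-only wells as negative control.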
TDP1 block = TDP1 (human) enzyme inhibition. recombinant TDP1, AlphaScreen DNA substrate cleavage. hit rate 0.28% among 350,000. Q9NUW8. Potency, µM (doses to about 130 µM), most hits filed as inhibitors; also: nearly all actives have a fitted effect of over 40% in size
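Recombinant E. coli-expressed Tdp1 (1 nM) preincubated with compound 15 min at RT, then 5'-biotin/3'-phosphotyrosine-FITC DNA substrate (15 nM) added for 5 min. AlphaScreen beads (10 ug/ml) added, 10 min RT; tyrosine-FITC cleavage read as signal loss.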
Pol eta inh-1 = blocks human DNA polymerase eta activity | Q9Y253 | recombinant Pol eta, fluorescent DNA replication assay | Potency, µM (titrated, usually from 114 µM), most hits filed as inhibitors | hit rate 1.2% among 390,000
Target sequence (Q9Y253 whole entry, looked up): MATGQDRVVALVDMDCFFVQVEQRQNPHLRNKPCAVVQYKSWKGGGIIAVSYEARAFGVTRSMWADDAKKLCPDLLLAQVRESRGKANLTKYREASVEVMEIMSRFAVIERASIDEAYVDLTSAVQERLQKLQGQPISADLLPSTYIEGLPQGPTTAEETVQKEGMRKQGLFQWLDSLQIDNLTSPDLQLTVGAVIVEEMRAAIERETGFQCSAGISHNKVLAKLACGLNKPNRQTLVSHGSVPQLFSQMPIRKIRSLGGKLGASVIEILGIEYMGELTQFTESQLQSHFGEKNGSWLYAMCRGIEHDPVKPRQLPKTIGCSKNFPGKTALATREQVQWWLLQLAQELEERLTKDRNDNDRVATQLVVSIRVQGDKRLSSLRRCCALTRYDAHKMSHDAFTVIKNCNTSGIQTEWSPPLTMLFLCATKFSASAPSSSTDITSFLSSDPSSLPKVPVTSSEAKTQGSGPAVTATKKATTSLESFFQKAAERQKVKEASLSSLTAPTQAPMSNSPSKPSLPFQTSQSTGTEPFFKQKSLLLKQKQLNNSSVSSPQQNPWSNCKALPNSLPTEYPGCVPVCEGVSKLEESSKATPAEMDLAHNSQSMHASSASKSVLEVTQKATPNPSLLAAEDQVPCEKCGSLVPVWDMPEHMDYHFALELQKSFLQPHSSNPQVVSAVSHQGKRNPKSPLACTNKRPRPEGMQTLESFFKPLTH
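Pol eta (10 nM) was preincubated with compounds for 15 min at room temperature, after which fluorescent replication substrate (50 nM final) was added to start the reaction. Fluorescence was read kinetically at 0 and 10 min.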
POLB inh = DNA polymerase beta (human) inhibition. P06746. Pol beta primer extension/strand displacement, fluorescence kinetic. hit rate 1.3% among 340,000. Potency, µM (top dose mostly 114 µM), actives largely listed as inhibitors
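Values derive from four-parameter Hill fits of normalized kinetic data: reads at 0 and 10 min following addition of 50 nM substrate to 10 nM Pol beta preincubated 15 min with compound.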
TbPGK inh = validation of Trypanosoma brucei phosphoglycerate kinase inhibitors; shares compounds with Pol kappa inh-1; TbPGK coupled GAPDH assay, Kinase-Glo luminescence; Potency, µM (top dose mostly 57.5 µM), most hits filed as inhibitors; hit rate 79% among 500; AID 686980; also: nearly all actives have a fitted effect of over 65% in size
Pol iota confirm = Human Pol iota inhibitor confirmatory assay; shares compounds with Pol kappa inh-1; Potency, µM, usual class: inhibitors; hit rate 77% among 1,500; Pol iota primer extension, TAMRA/BHQ fluorescence
Pol kappa inh-2 = Pol kappa (human) inhibition, cherry-pick confirmation; shares compounds with Pol eta inh-1; purified Pol-kappa, fluorescent strand-displacement substrate; Potency, µM, usual class: inhibitors; hit rate 76% among 920
Pol eta inh-2 = confirmation of human DNA polymerase eta inhibitors. AID 720502. shares compounds with Pol eta inh-1. hit rate 64% among 2,600. Pol eta primer extension, TAMRA/BHQ fluorescence, 10 min. Potency, µM, usual class: inhibitors
Of the large screens only hits and unclear results are named; the others gave an inactive call (follow-up assays come after a bar, where shown). This is a sample that favours compounds with a hit; in the whole collection about 2.4% have one here. Calls follow the shape of the dose curve; as a rule, active = well fitted curve in the direction sought with a large enough effect; inconclusive = small, poorly fitted or top-dose-only effect, or another doubt; inactive = no such curve, though single readings can be large; an effect the other way counts as inactive or inconclusive.

CCCCSCCCNC(=O)CN1C(=O)c2cccnc2Oc2ccc(Cl)cc21	none
CC(C)(C)c1ccc(C(=O)Nc2ccc(C(=O)OCc3cc(=O)n4ccsc4n3)cc2)cc1	none
COc1cc(/C=C2\CCc3c2nc2ccccc2c3C(=O)O)cc(OC)c1OC	FEN1 inhibitor 50µM, Pol kappa inh-1 45µM, POLI inh 10µM, Pol eta inh-1 3.2µM, POLB inh 3.2µM (no result: TDP1 block) | Pol iota confirm 21 | Pol eta inh-2 15
O=C(O)CCN1C(=O)/C(=C/c2cn(-c3ccccc3)nc2-c2cccs2)SC1=S	FEN1 inhibitor inconclusive, Pol kappa inh-1 89µM, POLI inh 32µM, Pol eta inh-1 35µM | Pol iota confirm 19 | Pol eta inh-2 43
O=C(O)c1ccc(COc2ccc3ccccc3c2/C=C2/NC(=O)N(Cc3ccc(F)cc3)C2=O)cc1	FEN1 inhibitor inconclusive, Pol kappa inh-1 inconclusive, Pol eta inh-1 32µM, POLB inh 22µM | Pol iota confirm inconclusive | Pol kappa inh-2 38 | Pol eta inh-2 inconclusive
CCCN[C@@H](C)C(=O)Nc1ccccc1C	none (no result: FEN1 inhibitor, POLI inh, Pol eta inh-1, POLB inh)
O=C(O)CCCCCN1C(=O)/C(=C/c2cn(-c3ccccc3)nc2-c2cccs2)SC1=S	Pol kappa inh-1 inconclusive, POLI inh inconclusive, Pol eta inh-1 inconclusive (no result: TDP1 block, POLB inh) | Pol iota confirm 34 | Pol kappa inh-2 inconclusive
CN(C)CCCN(C(=O)c1ccc([N+](=O)[O-])s1)c1nc2cc3c(cc2s1)OCCO3	POLB inh inconclusive
NS(=O)(=O)c1ccc(N=Nc2ccc(=O)[nH]c2O)cc1	FEN1 inhibitor 79µM, Pol kappa inh-1 inconclusive, POLI inh inconclusive, TDP1 block 45µM, Pol eta inh-1 10µM, POLB inh 6.3µM | TbPGK inh 5.2µM | Pol iota confirm 38 | Pol kappa inh-2 15 | Pol eta inh-2 inconclusive
O=C(/C=C/c1ccc(Cl)cc1)c1cccnc1	POLI inh inconclusive
COc1ccc(Oc2ncc3ncc(=O)n(C)c3n2)cc1	none (no result: FEN1 inhibitor, POLI inh, TDP1 block, Pol eta inh-1, POLB inh)
COc1cccc(CNC(=O)Cn2c(=O)cc(C)c3c(C)nn(C)c32)c1OC	none
O=C(COC(=O)c1ccc(OC(F)(F)F)cc1)Nc1ncccn1	Pol kappa inh-1 inconclusive, POLI inh inconclusive, TDP1 block 22µM, Pol eta inh-1 18µM (no result: POLB inh) | Pol iota confirm 60 | Pol kappa inh-2 inconclusive | Pol eta inh-2 76
COc1ccc(/C=C/C(=O)O)cc1S(=O)(=O)Nc1ccc2c(c1)OCO2	Pol eta inh-1 inconclusive (no result: TDP1 block)
O=C(CSc1ccsc1[N+](=O)[O-])NCc1ccco1	Pol kappa inh-1 79µM, POLI inh inconclusive, Pol eta inh-1 22µM, POLB inh inconclusive (no result: TDP1 block) | Pol iota confirm 67 | Pol kappa inh-2 42 | Pol eta inh-2 30
Oc1ccc2ccccc2c1C=NC12CN3CCN(CN(C3)C1)C2	POLI inh 20µM, Pol eta inh-1 20µM | Pol iota confirm inconclusive | Pol eta inh-2 inconclusive
O=C(O)c1ccc(Nc2ccc3nonc3c2[N+](=O)[O-])cc1	none (no result: TDP1 block)
CC1=NN(c2ccccc2)C(=O)C1/C=C1\NC(=S)NC1=O (stereo not given)	FEN1 inhibitor 79µM, Pol kappa inh-1 25µM, POLI inh inconclusive, Pol eta inh-1 3.2µM | Pol iota confirm 47 | Pol kappa inh-2 7.5 | Pol eta inh-2 24
Cc1cc2nc(-c3ccc(SCC(=O)Nc4ccc5c(c4)OCCO5)nc3)[nH]c2cc1C	POLI inh inconclusive, POLB inh inconclusive
